From PubChem BioAssay AID651664 (NMMLSC, 2012)
Among all 1,800 compounds or so, fewer than 10 were called active. These entries were drawn from the full list. A number with no mark means an inactive call.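 The calls were made as follows: active = inhibition of granule release above a set limit; inactive = the rest.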

Test: inhibitors of lytic granule exocytosis, flow cytometry, TALL-104 cells, validation set (AID 651664)
Settings: TALL-104 LAMP-1 externalization, at 15.2 µM, hits give high values, stimulated with thapsigargin and PMA

SMILES | inhibition [%]
CCOC(=O)c1[nH]c(C)c(/C(O)=C2\C(=O)C(=O)N(CCN(C)C)C2c2ccncc2)c1C (stereo not given) | 4
C/C(=N/OC(=O)c1ccc(F)cc1)c1ccc(C)cc1 | 0.7
COc1ccc(C(CNC(=O)c2ccc(N3CCCC3=O)cc2)N(C)C)cc1 (stereo not given) | -2
COc1cc(N)cc(NC(=O)c2ccncc2)c1 | -0.4
COC(=O)C1=CN(CCCN2CCCC2=O)C=C(C(=O)OC)C1c1ccccc1C(F)(F)F | 3.5
Cc1cc(C(=O)CSc2nc3ccc(Cl)cc3[nH]2)c(C)n1CC1CCCO1 (stereo not given) | 1.6
CC(=O)N1CCc2cc(NS(=O)(=O)c3cccs3)ccc21 | -1.2
O=C1c2ccccc2C(=O)N1SC1CCCCC1 | -1.8
Cc1occc1C(=O)NC(C)CCc1ccccc1 (stereo not given) | 6.4
Nc1c(C(=O)NCC2CCCO2)sc(=S)n1-c1ccccc1 (stereo not given) | 0.7
COc1ccc(NC(=O)c2cccc(S(=O)(=O)N3CCOCC3)c2)cn1 | 1.5
N#Cc1c(-c2ccccc2)nc(-c2ccccc2)nc1N1CCOCC1 | -0.6
Cc1cc2ccccc2nc1SCC(=O)N1c2ccccc2CC1C (stereo not given) | -0.9
CCN(CC)C(=O)CSc1ncnc2c1nnn2-c1ccc(OC)cc1 | -0.1
Cc1ccccc1OCC(=O)Nc1cccc(NC(=O)c2ccco2)c1 | 1.8
CCOc1cc(/C=N/n2cnnc2)cc(Br)c1O | -0.7
Cc1ccc(S(=O)(=O)N2CCOCC2)cc1C(=O)OCC(=O)N1CCc2ccccc2C1 | -0.4
Cc1ccc(C(=O)NC(=S)Nc2ccc(-c3cc4ccccc4oc3=O)cc2)c(C)c1 | -0.7
Clc1ccccc1C1SCC2Nc3ccccc3CN21 (stereo not given) | 0.1
CCC(C)(C)NC(=O)C(c1ccco1)N(C(=O)Cn1nnc2ccccc21)c1ccc2c(c1)OCO2 (stereo not given) | -0.1
COP(C)(=O)c1c(C)nn(-c2ccccc2)c1C (stereo not given) | -2.1
CC(C)c1ccc(NS(=O)(=O)c2ccc3[nH]cc(C(=O)N4CCC(C(N)=O)CC4)c(=O)c3c2)cc1 | -0.7

SMILES | inhibition [%]
CCCCN(CCCC)CP(=O)(c1ccccc1)c1ccccc1 | 0
Cc1nc2c(=O)oc3ccccc3c2n1-c1ccccc1 | -0.5
Fc1ccccc1/C=N/Nc1nn[nH]n1 | -1.6
O=C(/C=N/O)Nc1ccc(F)cc1 | -2.8
Cc1ccc(Cl)cc1NC(=O)CSC(N)=O | -3
CCCc1nc2ccccc2c(=O)n1/N=C/c1ccccc1O | -1.9
O=C(COc1ccc(F)cc1)c1ccc2c(c1)CCCC2 | -2.8
CCOC(=O)c1ccc(N2C(=O)CC(Sc3nnc(C)s3)C2=O)cc1 (stereo not given) | -0.5
Oc1ccccc1N=Nc1nc(-c2ccccc2)c(-c2ccccc2)[nH]1 | -2.4
c1ccc2nc(-c3nc4ccccc4[nH]3)ccc2c1 | 0.9
CC(NC(=O)NCCCC(=O)O)(C(F)(F)F)C(F)(F)F | 2
O=C(CSc1ccccn1)N1CCN(C(=O)CSc2ccccn2)CC1 | 0.4
CC1(C)Cc2c(sc3ncn4nc(-c5ccco5)nc4c23)CO1 | -1.3
CCOC(=O)c1c(NC(=O)Cc2cccs2)sc(C(=O)N2CCCCC2)c1C | -4.7
O=C(CSc1ncnc2c1cnn2Cc1ccccc1)Nc1ccc2c(c1)OCCO2 | 0.3
Cc1nn2c(N)c(C#N)cnc2c1-c1ccc(Cl)cc1 | 2.5
Clc1ccc(-c2nnnn2-c2ccc(Cl)c(Cl)c2)cc1Cl | -0.4
CO/N=C/C(=N\Nc1ccc(OC)cc1)C(=O)c1ccc(OC)cc1 | 0.7
O=C(Nc1ccccc1)N1CCN(c2ccccn2)CC1 | -1.4
Cc1oc2nc(SCCCC(=O)NCCO)nc(N)c2c1C | 2.7
COc1ccc(N=C2S/C(=C\c3ccc(C)s3)C(=O)N2CC(C)C)cc1 | -0.3
O=C(Cn1cnc2ccccc2c1=O)c1ccc2ccccc2c1 | 0

SMILES | inhibition [%]
NC(=O)NC(=O)CSc1nc(-c2ccccc2)c(-c2ccccc2)n1CC1CCCO1 (stereo not given) | 3.8
O=C(Nc1cc(C(F)(F)F)ccc1N1CCOCC1)c1cccnc1Cl | -2.8
Cc1nnc(N(CCC#N)CCC#N)s1 | 0
O=C(CN1CCN(c2cccc(C(F)(F)F)c2)CC1)Nc1cccc(C(F)(F)F)c1 | -3.2
OCCSc1ncnc2c1oc1ccccc12 | -1.3
Cc1ccc(-n2nc(C)c3cc(C(=O)O)sc32)cc1 | 5.6
CN1CCN(C(=O)c2ccc3c(c2)NC(=O)C(N2CCOCC2)S3)CC1 (stereo not given) | 3.1
CCC(C#CCN1CCCCC1)(CC)OCCC#N | 25.8
COc1ccc(CN2CCOCC2)cc1 | 1.5
N#Cc1ccc(C(=O)Nc2ccc(S(=O)(=O)NC3=NCCCCC3)cc2)cc1 | 4.4
CC(C)(C)NC(=O)C(=O)N/N=C/c1ccc(Br)cc1 | -2.4
CCOC(=O)c1c(C(C)(C)C)oc2ccc(O)cc12 | 1.3
CCCn1c2c(c(O)c(C(=O)Nc3ccccc3)c1=O)CCCC2 | 1.8
Cc1occc1C(=O)Nc1ccc2ccccc2c1 | 0.2
CCOC(=O)C(C)On1c(-c2ccccc2)nc2ccc([N+](=O)[O-])cc21 (stereo not given) | 4.1
CC1=CC=CN2CC(O)CN=C12 (stereo not given) | 1
COc1cccc(OC)c1C(=O)Nc1cc(C)on1 | -2.4
COC(=O)c1ccccc1NC(=O)c1ccc(COc2ccc(C)c(C)c2)o1 | -0.1
O=C(NCc1nc2ccccc2[nH]1)c1cc2ccccc2oc1=O | 6.1
O=C(O)c1c[nH]c(=S)n1-c1ccc(F)cc1 | 1.2
O=C(/C=C/c1ccc([N+](=O)[O-])cc1)NCC1CCCO1 (stereo not given) | -0.8
